For assay [1], the system named is TRPC4 beta (transient receptor potential cation channel C4), mouse. Nature of the assay: activators of mouse TRPC4 channel, confirmation, cell-based, Fluo4 calcium, HEK293 TRPC4beta/mu-opioid, duplicates, 10 µM (AID 2426;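 active = fluorescence ratio normalized to control raised more than 50% in primary screen plus both repeat runs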;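 as to activation: percent rise of integrated ratio over buffer wells lacking compound which define 0%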). The following applies: Fluo4 calcium fluorescence, at 10 µM; stronger effect = higher value.
In assay [2] the test system is transient receptor potential cation channel C4 beta (TRPC4), mouse. The experiment in a line: activators of mouse TRPC4 channel, confirmation, cell-based, second round, Fluo4, HEK293 TRPC4beta/mu-opioid, 1 µM (AID 2461;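 active = primary screen active and over 50% activation in each of two duplicate runs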;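 as to activation: 0% = wells without test compound as baseline of integrated fluorescence ratio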). Conditions: Fluo4 calcium fluorescence, at 1 µM; stronger effect = higher value.
The subject of assay [3] is TRPC4 (transient receptor potential cation channel C4 beta), mouse. The experiment in a line: positive allosteric modulators of mouse TRPC4, confirmation, cell-based, second round, Fluo-4, HEK293 TRPC4beta/mu-opioid, 1 µM (AID 2554). Conditions: DAMGO EC20, Fluo-4 calcium flux, at 1 µM; stronger effect = higher value.
In assay [4] the test system is TRPC4 beta (transient receptor potential cation channel C4), mouse. Nature of the assay: positive allosteric modulators of mouse TRPC4, confirmation, cell-based, Fluo-4, HEK293 TRPC4beta/mu-opioid (AID 2555;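 active = primary screen hit whose calcium fluorescence ratio, in both repeats, exceeds the weak agonist control mean by 3 SD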). The following applies: DAMGO EC20, Fluo-4 calcium flux, at 10 µM; stronger effect = higher value. Background: Calcium assays in cells follow changes in intracellular calcium, usually with a dye or a luminescent sensor.

In assay [5] the target is Short transient receptor potential channel 4 (Mus musculus) (UniProt Q9QUQ5). The experiment in a line: inhibitors of mouse TRPC4 channel, confirmation, cell-based, Fluo4, HEK293 TRPC4beta/mu-opioid (AID 2636;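 active = calcium signal cut by more than 3 SD below the full-agonist control yet still positive, in both repeats and the earlier primary screen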). Conditions: DAMGO, Fluo4 calcium flux, at 10 µM; stronger effect = higher value.
Chain of Short transient receptor potential channel 4 (Mus musculus) (Q9QUQ5 whole entry, looked up): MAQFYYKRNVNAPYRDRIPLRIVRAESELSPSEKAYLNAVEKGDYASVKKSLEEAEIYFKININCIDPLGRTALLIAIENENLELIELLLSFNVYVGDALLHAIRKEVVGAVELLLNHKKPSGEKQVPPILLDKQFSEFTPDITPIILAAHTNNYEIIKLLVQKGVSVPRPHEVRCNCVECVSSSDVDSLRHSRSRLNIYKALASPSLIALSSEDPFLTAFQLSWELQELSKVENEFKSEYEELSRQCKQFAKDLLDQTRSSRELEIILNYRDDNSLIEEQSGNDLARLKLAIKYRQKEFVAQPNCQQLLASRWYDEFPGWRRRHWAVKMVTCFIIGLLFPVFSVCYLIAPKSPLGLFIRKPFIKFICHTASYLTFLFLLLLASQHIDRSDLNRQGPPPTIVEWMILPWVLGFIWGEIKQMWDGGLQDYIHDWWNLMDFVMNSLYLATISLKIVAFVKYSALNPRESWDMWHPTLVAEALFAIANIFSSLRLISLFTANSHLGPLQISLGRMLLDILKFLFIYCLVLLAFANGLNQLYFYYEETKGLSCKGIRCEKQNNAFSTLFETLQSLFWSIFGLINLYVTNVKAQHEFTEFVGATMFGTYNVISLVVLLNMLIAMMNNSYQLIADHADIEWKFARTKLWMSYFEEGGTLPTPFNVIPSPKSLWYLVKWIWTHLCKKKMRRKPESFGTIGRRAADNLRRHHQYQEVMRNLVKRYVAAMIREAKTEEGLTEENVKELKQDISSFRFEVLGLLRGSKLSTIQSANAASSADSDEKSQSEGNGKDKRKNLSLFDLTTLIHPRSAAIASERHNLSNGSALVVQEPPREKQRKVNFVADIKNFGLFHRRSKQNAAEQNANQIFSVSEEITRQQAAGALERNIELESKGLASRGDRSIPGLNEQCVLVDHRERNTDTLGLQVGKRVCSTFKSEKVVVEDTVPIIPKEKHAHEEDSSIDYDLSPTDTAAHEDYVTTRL
For assay [6] the target is unchanged. The experiment in a line: inhibitors of mouse TRPC4 channel, confirmation, cell-based, second round, Fluo4, HEK293 TRPC4beta/mu-opioid, 1 µM (AID 2637;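 active = calcium signal ratio cut to more than 3 SD under the fully stimulated control mean yet still positive, in both repeats and the primary screen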). The following applies: Fluo4 calcium flux, DAMGO, at 1 µM; stronger effect = higher value.
Assay [7] has the same target. The experiment in a line: TRPC4 positive allosteric modulators, dose response, cell-based, HEK293 TRPC4/mu-opioid, Fluo-4 calcium, EC20 DAMGO (AID 434941;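 active = earlier screen potentiator hit that boosts the TRPC4 ion channel at some dose, with a dose response; inactive = no potentiation, no dose response, or not a prior hit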;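 also: calcium entry triggered by an EC20 dose of DAMGO at the co-expressed mu-opioid receptor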).
The target is the same in assay [8]. Nature of the assay: mouse TRPC4 channel inhibitors, dose response, cell-based, HEK293 TRPC4/mu-opioid, Fluo-4 calcium (AID 434942;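 active = primary screen inhibitor hit that blocks the TRPC4 channel at some tested dose, yielding a dose curve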).
Assay [9] concerns the target Short transient receptor potential channel 6 (Mus musculus) (UniProt Q61143). The experiment in a line: inhibition of mouse TRPC6 channel, confirmation, selectivity assay for TRPC4 inhibitor project, cell-based, HEK293, membrane potential dye, duplicate (AID 434948;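 active = active in primary screen and both duplicates, each dropping signal beyond three positive-control SD with fluorescence still positive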). Conditions: HEK293 TRPC6, membrane potential dye fluorescence, at 10 µM, stimulated with maximal-effect acetylcholine; stronger effect = higher value.

The target is the same in assay [10]. Nature of the assay: activation of mouse TRPC6 channel, confirmation, selectivity assay for TRPC4 activator project, cell-based, HEK293, membrane potential dye, duplicate (AID 434950;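 active = membrane potential signal rise above negative control mean plus 3 SD in both duplicates, also active in the earlier TRPC4 screen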;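 as to activation: 0% = buffer only wells and 100% = acetylcholine maximal-effect wells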). The following applies: HEK293 TRPC6, membrane potential fluorescence, at 10 µM; stronger effect = higher value.
For assay [11] the target is unchanged. Nature of the assay: TRPC6 potentiation by TRPC4 potentiator hits, confirmation, selectivity assay for TRPC4 potentiator project, HEK293 cells, membrane potential dye, duplicate (AID 434952;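 active = compound raising the membrane signal above positive-control mean plus 3 SD in both repeats, and a primary screen hit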). Conditions: HEK293 TRPC6, membrane potential dye fluorescence, at 10 µM, maximal acetylcholine added after compound; stronger effect = higher value.
The target in assay [12] is Short transient receptor potential channel 4 (Mus musculus) (UniProt Q9QUQ5). Nature of the assay: calcium flux activators in TRPC4/5HT1a cells, counter-screen for TRPC4 activator project, cell-based, second counter screen, HEK293 TRPC4/5HT1a, Fluo-4 (AID 434977;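 active = calcium signal rise above buffer-control mean plus 5 SD in both duplicates, and also a hit in the primary screen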;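 as to activation: plate controls were assay buffer for no effect and maximal serotonin response for full effect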). Conditions: Fluo-4 calcium flux, at 10 µM; stronger effect = higher value.
The nature of assay [13]: calcium flux inhibitors in TRPC4/5HT1a cells, confirmation, counter-screen for TRPC4 inhibitor project, cell-based, second counter screen, HEK293 TRPC4/5HT1a, Fluo-4 (AID 434978;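 active = primary screen active whose calcium signal fell more than 3 SD beyond the full-serotonin control mean in both duplicate plates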;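 also: serotonin given first at submaximal then at maximal dose after compound preincubation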). Conditions: Fluo-4 calcium flux, at 10 µM, serotonin added to trigger calcium flux; stronger effect = higher value.
Assay [14] deals with TRPC4 (mouse), co-expressed with 5HT1a in HEK293. Nature of the assay: calcium flux potentiators in TRPC4/5HT1a cells, confirmation, counter-screen for TRPC4 potentiator project, cell-based, second counter screen, HEK293 TRPC4/5HT1a, Fluo-4 (AID 434979;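 active = signal rise over 3 SD above mean of control wells given weak agonist, in both repeats and first screen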). Conditions: Fluo-4 calcium flux, at 10 µM, serotonin added at its EC20 dose; stronger effect = higher value.
Assay [15] is described as follows: calcium flux activation in mu-opioid HEK293 cells, confirmation, counter-screen for TRPC4 activator project, cell-based, HEK293 mu-opioid receptor line (AID 449723;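 active = hit in primary screen, with calcium signal over 5 SD above buffer well mean in both duplicates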;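 also: counter screen cells carry the mu-opioid receptor alone and lack TRPC4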). The following applies: Fluo-4 calcium fluorescence, at 10 µM; stronger effect = higher value.
The nature of assay [16]: calcium flux enhancement in mu-opioid HEK293 cells, confirmation, counter-screen for TRPC4 allosteric potentiator project, cell-based, HEK293 mu-opioid receptor line (AID 449724;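 active = calcium signal rise more than 3 SD above the low-dose agonist control mean, in both duplicate plates and the primary screen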;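 also: HEK293 cells carrying mu-opioid receptor only with no TRPC4 channel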). Conditions: Fluo-4 calcium flux, at 10 µM, compound added before EC20 DAMGO stimulus; stronger effect = higher value.

For part of these data: Entries with a potency or affinity are not part of this list. Activity calls are given as the source filed them.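 The calls were made as follows, unless noted: active = primary screen hit whose fluorescence ratio, in both repeats, exceeds the weak agonist control mean by 3 SD; inactive = the rest.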

Chain of Short transient receptor potential channel 6 (Mus musculus) (Q61143 whole entry, looked up): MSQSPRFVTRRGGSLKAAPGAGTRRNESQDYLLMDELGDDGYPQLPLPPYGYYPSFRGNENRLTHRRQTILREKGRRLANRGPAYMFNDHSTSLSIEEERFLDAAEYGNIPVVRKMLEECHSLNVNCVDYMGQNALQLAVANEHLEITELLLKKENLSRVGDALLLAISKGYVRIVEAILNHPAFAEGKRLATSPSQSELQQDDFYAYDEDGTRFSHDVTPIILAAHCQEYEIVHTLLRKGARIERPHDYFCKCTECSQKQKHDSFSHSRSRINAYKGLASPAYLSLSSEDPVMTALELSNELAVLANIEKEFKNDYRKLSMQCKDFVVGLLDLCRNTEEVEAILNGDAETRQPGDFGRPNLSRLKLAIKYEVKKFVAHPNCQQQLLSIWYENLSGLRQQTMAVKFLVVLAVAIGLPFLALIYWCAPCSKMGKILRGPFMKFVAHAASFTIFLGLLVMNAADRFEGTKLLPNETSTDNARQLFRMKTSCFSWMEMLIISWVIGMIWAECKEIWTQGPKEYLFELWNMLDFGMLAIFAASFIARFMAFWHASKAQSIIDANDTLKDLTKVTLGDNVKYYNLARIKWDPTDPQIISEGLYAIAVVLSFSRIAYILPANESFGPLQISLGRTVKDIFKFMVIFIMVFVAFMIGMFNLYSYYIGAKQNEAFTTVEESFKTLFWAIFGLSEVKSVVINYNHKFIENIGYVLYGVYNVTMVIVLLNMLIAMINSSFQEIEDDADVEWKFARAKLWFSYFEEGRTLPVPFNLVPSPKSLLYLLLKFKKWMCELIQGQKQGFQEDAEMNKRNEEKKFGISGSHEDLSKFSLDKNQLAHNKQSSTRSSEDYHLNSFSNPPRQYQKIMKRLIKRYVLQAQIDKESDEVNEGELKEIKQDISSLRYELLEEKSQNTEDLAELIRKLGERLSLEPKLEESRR

For `Cc1onc(-c2ccccc2)c1C(=O)NC(=S)NNC(=O)c1ccco1`, the activation was 142% (active) in assay [1], 30.5% (active) in assay [10] and 51.5% (active) in assay [12]. The result in assay [2], in assay [3], in assay [4], in assay [5], in assay [6] and in assay [7] was inactive. The result in [8], in [9], in assay [11], in assay [13], in assay [14] and in [15] was inactive. Moreover, the outcome in assay [16] was inactive.
As to `COc1ccc(C(CNC(=O)CN2C(=O)NC3(CCCC3)C2=O)N(C)C)cc1` (stereo not given), the activation in assay [1] is 121% (active). Moreover, the outcome in assay [2], in assay [3], in assay [4], in [5], in [6] and in [7] was inactive. For the same compound, the outcome in assay [8], in assay [9], in [10], in assay [11], in assay [12] and in [13] was inactive. For the same compound, the outcome in [14], in [15] and in [16] was inactive.
For `COc1ccc(C(CNC(=O)c2cccc(NS(=O)(=O)c3ccc(C)c(F)c3)c2)N(C)C)cc1` (stereo not given), the activation in [1] is 135% (active); in assay [10] it was 28.5% (active). Moreover, the result in assay [2], in [3], in assay [4], in assay [5], in assay [6] and in assay [7] was inactive. Besides, the outcome in assay [8], in [9], in [11], in assay [12], in assay [13] and in [14] was inactive. The outcome in [15] and in [16] was inactive.
On to `FC(F)(F)c1cnc(N2CCCN(C(=S)Nc3ccccc3)CC2)c(Cl)c1`, for which the activation in assay [1] is 208% (active); in assay [2], 62% (active); in assay [12], 84.8% (active). For the same compound, the outcome in assay [3], in assay [4], in assay [5], in assay [6], in assay [7] and in assay [8] was inactive. Besides, the compound was called inactive in [9], in assay [10], in [11], in [13], in assay [14] and in assay [15]. Moreover, the result in assay [16] was inactive.
With `CC1CC(C)CN(CCCNC(=O)c2nn(C)c3c2CS(=O)(=O)c2ccccc2-3)C1` (stereo not given), the activation in assay [1] is 112% (active); in assay [2], 72% (active); in assay [10] it was 40.5% (active); in assay [12], 43.2% (active). The result in assay [3], in assay [4], in assay [5], in [6], in assay [7] and in assay [8] was inactive. The compound was classed as inactive in [9], in assay [11], in assay [13], in assay [14], in [15] and in [16].
For the compound `COc1cc(/C=C/C(=O)c2ccc3c(c2)OCO3)cc(Cl)c1O`, the activation was 113% (active) in assay [1], 427% (active) in [10], 69.2% (active) in [12] and 122% (active) in assay [15]. Moreover, the result in assay [2], in assay [3], in assay [4], in assay [5], in assay [6] and in [7] was inactive. In addition, the outcome in assay [8], in assay [9], in [11], in assay [13], in assay [14] and in [16] was inactive.
Turning to `OCCNCCSc1ccc(Cl)cc1`, the activation was 82% (active) in assay [1], 39.5% (active) in assay [10] and 22.3% (active) in [12]. Also, the result in [2], in assay [3], in [4], in assay [5], in assay [6] and in assay [7] was inactive. The result in assay [8], in [9], in assay [11], in assay [13], in [14] and in assay [15] was inactive. For the same compound, in [16], the result was inactive.
As to `Cc1ccc(C)c(S(=O)(=O)N2CCN(C(=O)CCc3nc4ccccc4c(=O)[nH]3)CC2)c1`, the activation in assay [1] was 153% (active); in assay [10], 39% (active); in assay [12], 25.2% (active). The result in assay [2], in [3], in assay [4], in assay [5], in assay [6] and in assay [7] was inactive. Moreover, the result in [8], in assay [9], in [11], in assay [13], in assay [14] and in assay [15] was inactive. In addition, the result in assay [16] was inactive.
Regarding `CCn1cc(CN2CCCC(C(=O)Nc3ccc(-c4nc5ccccc5[nH]4)cc3)C2)c(C)n1` (stereo not given), the activation in assay [1] was 169% (active); in [2], 116% (active); in [10], 52% (active); in [12], 35.7% (active). Moreover, the result in assay [3], in [4], in [5], in [6], in assay [7] and in assay [8] was inactive. Moreover, the compound was called inactive in assay [9], in assay [11], in assay [13], in [14], in assay [15] and in assay [16].
In the case of `CCN1CCN(c2ccc(S(=O)(=O)N3CCCCC3)cc2NC(=O)C(C)Oc2ccc(F)cc2)CC1` (stereo not given), the activation in assay [1] is 185% (active); in [10] it was 32.5% (active); in assay [12], 9.95% (active). In addition, the result in assay [2], in assay [3], in [4], in assay [5], in [6] and in assay [7] was inactive. Moreover, the result in assay [8], in assay [9], in assay [11], in assay [13], in assay [14] and in assay [15] was inactive. Moreover, the result in assay [16] was inactive.
Regarding `CCOc1ccccc1CN1CCNC(=O)C1CC(=O)NCCc1ccccn1` (stereo not given), the result in [1], in [2], in [3], in assay [4], in assay [5] and in assay [6] was inactive. The result in assay [7], in assay [8], in [9], in assay [11], in [13] and in assay [14] was inactive. For the same compound, the result in assay [15] and in [16] was inactive. In addition, the values for the activation in assay [10] and in [12] were 23.5% (active) and 17.3% (active), respectively.
For `CCCN(CCC)CCCNC(=O)C1CCC(CNS(=O)(=O)c2cccc3nsnc23)CC1` (stereo not given), the activation was 83% (active) in assay [1], 52% (active) in assay [2] and 29.2% (active) in assay [12]. The outcome in [3], in [4], in assay [5], in assay [6], in assay [7] and in assay [8] was inactive. Moreover, the compound was classed as inactive in [9], in assay [10], in [11], in [13], in assay [14] and in [15]. In addition, the result in [16] was inactive.
Regarding `Cc1csc2c(N3CCN(C(=S)Nc4ccc(F)cc4F)CC3)ncnc12`, the activation in assay [1] is 126% (active); in assay [12] it was 40.5% (active). Also, the result in assay [2], in assay [3], in assay [4], in [5], in [6] and in [7] was inactive. In addition, the result in assay [8], in assay [9], in assay [10], in assay [11], in [13] and in assay [14] was inactive. For the same compound, the outcome in [15] and in assay [16] was inactive.
As to `COc1ccc(C(=O)NC(=S)NNC(=O)c2c(-c3ccccc3)noc2C)cc1OC`, the outcome in [1], in assay [2], in assay [3], in assay [4], in assay [5] and in assay [6] was inactive. The outcome in [7], in assay [8], in assay [9], in assay [11], in [13] and in assay [14] was inactive. The outcome in [15] and in assay [16] was inactive. For the same compound, the activation is 39% (active) in [10] and 24.4% (active) in assay [12].
`COc1cc(C(=O)NC(=S)NNC(=O)[C@H]2C[C@@H]2c2ccccc2)cc(OC)c1OC`: the activation in assay [1] is 59% (active); in assay [10], 34% (active); in [12] it was 63.3% (active); in assay [15], 13.1% (active). Also, the result in assay [2], in assay [3], in assay [4], in assay [5], in assay [6] and in assay [7] was inactive. In addition, the result in [8], in assay [9], in assay [11], in [13], in [14] and in [16] was inactive.

The values above are taken from PubChem BioAssay.
